# “And” between values parts separate entries of the source, which are not always exact repeats. Equal entries are not always repeated.
# Molecular target: Phosphatidylinositol 4,5-bisphosphate 3-kinase catalytic subunit alpha isoform (Homo sapiens) (UniProt P42336);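 note: values are mean percent inhibition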
# Conditions: at 1 µM
# Phosphatidylinositol 4,5-bisphosphate 3-kinase catalytic subunit alpha isoform (Homo sapiens), sequence (P42336 whole entry, canonical isoform): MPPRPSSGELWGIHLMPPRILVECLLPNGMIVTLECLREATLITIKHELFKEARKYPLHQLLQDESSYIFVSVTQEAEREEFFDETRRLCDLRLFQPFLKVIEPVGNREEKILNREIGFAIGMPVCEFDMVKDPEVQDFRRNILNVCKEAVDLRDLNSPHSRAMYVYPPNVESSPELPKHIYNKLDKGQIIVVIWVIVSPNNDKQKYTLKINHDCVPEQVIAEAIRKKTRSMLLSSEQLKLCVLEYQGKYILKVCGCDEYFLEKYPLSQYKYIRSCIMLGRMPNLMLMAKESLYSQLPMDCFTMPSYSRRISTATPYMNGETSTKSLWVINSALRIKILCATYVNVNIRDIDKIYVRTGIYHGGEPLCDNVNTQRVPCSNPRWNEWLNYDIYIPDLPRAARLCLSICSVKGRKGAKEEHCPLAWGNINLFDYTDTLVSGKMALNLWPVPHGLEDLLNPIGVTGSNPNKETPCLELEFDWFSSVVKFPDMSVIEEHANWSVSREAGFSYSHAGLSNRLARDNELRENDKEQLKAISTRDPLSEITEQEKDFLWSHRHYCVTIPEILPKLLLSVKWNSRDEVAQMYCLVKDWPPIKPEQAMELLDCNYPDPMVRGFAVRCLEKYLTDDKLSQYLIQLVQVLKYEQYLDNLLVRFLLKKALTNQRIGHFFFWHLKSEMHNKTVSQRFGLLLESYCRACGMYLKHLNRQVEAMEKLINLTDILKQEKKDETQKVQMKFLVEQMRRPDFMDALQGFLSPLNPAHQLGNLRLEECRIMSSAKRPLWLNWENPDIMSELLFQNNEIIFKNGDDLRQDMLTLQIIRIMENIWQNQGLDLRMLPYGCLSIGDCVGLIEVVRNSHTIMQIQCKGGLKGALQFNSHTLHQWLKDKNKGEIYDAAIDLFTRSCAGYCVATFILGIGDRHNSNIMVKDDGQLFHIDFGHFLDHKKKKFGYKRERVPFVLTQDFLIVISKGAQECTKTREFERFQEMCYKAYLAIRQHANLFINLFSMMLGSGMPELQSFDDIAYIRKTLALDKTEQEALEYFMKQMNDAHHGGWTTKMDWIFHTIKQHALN
row,SMILES,inhibition
1,O=C(O[C@H]1CN[C@H](C#Cc2cc3ncnc(Nc4ccc5c(cnn5Cc5ccccc5)c4)c3s2)C1)N1CCOCC1,7.49%
2,Cn1c(-c2nonc2N)nc2cnccc21,3.15%
3,Nc1ncnc2occ(-c3ccc(NC(=O)Nc4cc(C(F)(F)F)ccc4F)cc3)c12,1.36% and 0.28%
4,O=C(Nc1n[nH]c2nnc(-c3cccnc3)cc12)C1CC1,1.26%
5,COc1ccc2ncn(-c3cc(O[C@H](C)c4ccccc4C(F)(F)F)c(C(N)=O)s3)c2c1,4.81%
6,CCOc1ccc2c(-c3ccnc(Nc4cc(OC)cc(C(F)(F)F)c4)n3)cnn2n1,5.25%
7,c1ccc(-c2n[nH]cc2-c2ccnc(-c3ccc(OCCn4ccnc4)cc3)c2)nc1,3.3%
8,CCN1CCC(C(=O)Nc2n[nH]c3nnc(-c4cccc(F)c4F)cc23)CC1,-2.49%
9,Nc1nonc1-c1nc2cnccc2n1C1CC1,3.77% and 8%
10,O=C1Nc2ccccc2/C1=C1\CCc2cc(O)ccc21,6.82%
11,NC(=O)c1ccc2c(-c3ccnc(NCCCO)n3)c(-c3ccc(F)cc3)nn2c1,6.09%
12,NS(=O)(=O)c1ccc(N/N=C2\C(=O)Nc3cccc(CCc4ccncc4)c32)cc1,1.55%
13,FC(F)(F)CNc1nccc(-c2cnn3ncccc23)n1,3.51%
14,COc1ccc(-c2nn3ncccc3c2-c2ccnc(Nc3ccc(F)c(F)c3)n2)cc1,3.75%
15,c1cnn2ncc(-c3ccnc(NCCCN4CCOCC4)n3)c2c1,8.31%
16,COc1cc(Nc2ncc(-c3ccccc3)o2)cc(OC)c1,6.87%

row,SMILES,inhibition
1,CCS(=O)(=O)c1ccc(OC)c(Nc2ncc(-c3cccc(C(C)=O)c3)o2)c1,1.8%
2,COC(=O)Nc1nc2ccc(Oc3ccc(NC(=O)Nc4cc(C(F)(F)F)ccc4F)cc3)cc2s1,2.51%
3,COc1ccc(Nc2ncc(-c3ccccc3)o2)cc1OC,0.95%
4,NS(=O)(=O)c1cccc(N/C=C2\C(=O)Nc3ccccc32)c1,7.3%
5,COc1cc(N2CCN(C(C)C)CC2)ccc1Nc1nc(Nc2cccc3ncccc23)c2cc[nH]c2n1,1.96%
6,COc1cc(N2CCN(C(C)C)CC2)ccc1Nc1nc(Nc2cccc(F)c2C(=O)O)c2cc[nH]c2n1,4.42%
7,CN1CCC(C(=O)Nc2n[nH]c3nc(-c4ccc(O)cc4)c(Br)cc23)CC1,2.06% and 2.14%
8,O=C(O[C@H]1CN[C@H](C#Cc2cc3ncnc(Nc4ccc(OCc5cccc(F)c5)c(Cl)c4)c3s2)C1)N1CCOCC1,26.9%
9,CN(C)CCNC(=O)Nc1ccc(N(C)c2ccnc(Nc3ccc(CS(C)(=O)=O)cc3)n2)cc1,3.13%
10,NS(=O)(=O)c1ccc(N/N=C2\C(=O)Nc3ccc(C(=O)NCc4ccncc4)cc32)cc1,0.8%
11,Fc1ccc(Nc2nccc(-c3c(-c4ccc(C(F)(F)F)cc4)nn4ncccc34)n2)cc1F,3.77%
12,CC1(C)CC(n2cnc(-c3ccc(F)cc3)c2-c2ccnc(N)n2)CC(C)(C)N1,4.5%
13,Cc1c2ccc(N(C)c3ccnc(Nc4cccc(S(N)(=O)=O)c4)n3)cc2nn1C,14.4%
14,CN1CCC(n2cnc(-c3ccc(F)cc3)c2-c2ccnc(NCCO)n2)CC1,2.41%
15,CS(=O)(=O)CCNCc1ccc(-c2ccc3ncnc(Nc4ccc(OCc5ccccc5)cc4)c3c2)o1,4.79%

# Molecular target: T1, Phosphatidylinositol 4,5-bisphosphate 3-kinase catalytic subunit delta isoform (Homo sapiens) (UniProt O00329);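 note: values are mean percent inhibition of PI3K-delta, part of the GSK PKIS screen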
# T1 sequence (whole entry): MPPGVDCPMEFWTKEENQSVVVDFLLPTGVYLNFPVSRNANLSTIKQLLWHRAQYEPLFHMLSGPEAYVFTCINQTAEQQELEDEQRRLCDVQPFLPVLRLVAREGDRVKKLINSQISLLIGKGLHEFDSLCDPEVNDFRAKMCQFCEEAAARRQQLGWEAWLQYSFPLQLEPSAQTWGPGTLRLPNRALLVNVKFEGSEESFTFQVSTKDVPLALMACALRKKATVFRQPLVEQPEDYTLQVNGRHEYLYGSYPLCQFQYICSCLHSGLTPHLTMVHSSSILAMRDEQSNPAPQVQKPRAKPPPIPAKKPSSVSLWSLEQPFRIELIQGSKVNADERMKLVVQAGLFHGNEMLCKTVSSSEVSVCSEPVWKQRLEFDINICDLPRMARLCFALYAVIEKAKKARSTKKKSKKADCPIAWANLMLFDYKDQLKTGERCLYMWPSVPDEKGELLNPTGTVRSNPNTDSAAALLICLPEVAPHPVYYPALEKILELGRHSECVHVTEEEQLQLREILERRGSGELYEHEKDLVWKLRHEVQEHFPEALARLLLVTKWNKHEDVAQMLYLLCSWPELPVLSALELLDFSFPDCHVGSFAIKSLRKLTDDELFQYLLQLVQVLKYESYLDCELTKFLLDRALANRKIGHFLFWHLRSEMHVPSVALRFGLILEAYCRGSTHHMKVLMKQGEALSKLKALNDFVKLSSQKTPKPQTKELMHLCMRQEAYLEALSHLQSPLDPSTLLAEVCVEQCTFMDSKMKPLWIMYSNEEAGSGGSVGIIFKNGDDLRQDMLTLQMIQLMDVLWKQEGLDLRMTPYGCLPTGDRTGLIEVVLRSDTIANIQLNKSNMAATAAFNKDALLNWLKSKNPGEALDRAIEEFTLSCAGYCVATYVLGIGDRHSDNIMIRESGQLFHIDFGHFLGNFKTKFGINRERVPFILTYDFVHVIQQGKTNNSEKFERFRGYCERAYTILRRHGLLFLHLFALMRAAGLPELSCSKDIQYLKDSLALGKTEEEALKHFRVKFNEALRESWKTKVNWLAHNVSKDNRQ
# Conditions: at 0.1 µM
row,SMILES,inhibition
1,O=C(O[C@H]1CN[C@H](C#Cc2cc3ncnc(Nc4ccc5c(cnn5Cc5ccccc5)c4)c3s2)C1)N1CCOCC1,0.29%
2,Cn1c(-c2nonc2N)nc2cnccc21,1.35%
3,Nc1ncnc2occ(-c3ccc(NC(=O)Nc4cc(C(F)(F)F)ccc4F)cc3)c12,1.09% and -2.88%
4,O=C(Nc1n[nH]c2nnc(-c3cccnc3)cc12)C1CC1,1.05%
5,COc1ccc2ncn(-c3cc(O[C@H](C)c4ccccc4C(F)(F)F)c(C(N)=O)s3)c2c1,2.14%
6,CCOc1ccc2c(-c3ccnc(Nc4cc(OC)cc(C(F)(F)F)c4)n3)cnn2n1,-1.72%
7,c1ccc(-c2n[nH]cc2-c2ccnc(-c3ccc(OCCn4ccnc4)cc3)c2)nc1,1.43%
8,CCN1CCC(C(=O)Nc2n[nH]c3nnc(-c4cccc(F)c4F)cc23)CC1,-3.18%
9,Nc1nonc1-c1nc2cnccc2n1C1CC1,1.84% and 8.17%
10,O=C1Nc2ccccc2/C1=C1\CCc2cc(O)ccc21,2.68%
11,NC(=O)c1ccc2c(-c3ccnc(NCCCO)n3)c(-c3ccc(F)cc3)nn2c1,2.78%
12,NS(=O)(=O)c1ccc(N/N=C2\C(=O)Nc3cccc(CCc4ccncc4)c32)cc1,0.97%
13,FC(F)(F)CNc1nccc(-c2cnn3ncccc23)n1,0.99%
14,COc1ccc(-c2nn3ncccc3c2-c2ccnc(Nc3ccc(F)c(F)c3)n2)cc1,1.6%
15,c1cnn2ncc(-c3ccnc(NCCCN4CCOCC4)n3)c2c1,7.14%
16,COc1cc(Nc2ncc(-c3ccccc3)o2)cc(OC)c1,5.4%

row,SMILES,inhibition
1,CCS(=O)(=O)c1ccc(OC)c(Nc2ncc(-c3cccc(C(C)=O)c3)o2)c1,0.22%
2,COC(=O)Nc1nc2ccc(Oc3ccc(NC(=O)Nc4cc(C(F)(F)F)ccc4F)cc3)cc2s1,1.44%
3,COc1ccc(Nc2ncc(-c3ccccc3)o2)cc1OC,0.94%
4,NS(=O)(=O)c1cccc(N/C=C2\C(=O)Nc3ccccc32)c1,4.26%
5,COc1cc(N2CCN(C(C)C)CC2)ccc1Nc1nc(Nc2cccc3ncccc23)c2cc[nH]c2n1,-1.65%
6,COc1cc(N2CCN(C(C)C)CC2)ccc1Nc1nc(Nc2cccc(F)c2C(=O)O)c2cc[nH]c2n1,-0.59%
7,CN1CCC(C(=O)Nc2n[nH]c3nc(-c4ccc(O)cc4)c(Br)cc23)CC1,1.92% and 0.51%
8,O=C(O[C@H]1CN[C@H](C#Cc2cc3ncnc(Nc4ccc(OCc5cccc(F)c5)c(Cl)c4)c3s2)C1)N1CCOCC1,3.37%
9,CN(C)CCNC(=O)Nc1ccc(N(C)c2ccnc(Nc3ccc(CS(C)(=O)=O)cc3)n2)cc1,2.63%
10,NS(=O)(=O)c1ccc(N/N=C2\C(=O)Nc3ccc(C(=O)NCc4ccncc4)cc32)cc1,0.21%
11,Fc1ccc(Nc2nccc(-c3c(-c4ccc(C(F)(F)F)cc4)nn4ncccc34)n2)cc1F,1.05%
12,CC1(C)CC(n2cnc(-c3ccc(F)cc3)c2-c2ccnc(N)n2)CC(C)(C)N1,5.71%
13,Cc1c2ccc(N(C)c3ccnc(Nc4cccc(S(N)(=O)=O)c4)n3)cc2nn1C,6.47%
14,CN1CCC(n2cnc(-c3ccc(F)cc3)c2-c2ccnc(NCCO)n2)CC1,1.87%
15,CS(=O)(=O)CCNCc1ccc(-c2ccc3ncnc(Nc4ccc(OCc5ccccc5)cc4)c3c2)o1,0.74%

# Source: ChEMBL document CHEMBL1961873, “Compounds: GSK PKIS; Assays: Nanosyn kinase panel” (2012)
